Shown is part of a subset that was picked to be rich in hits.
CRE-bla Fsk – CRE-bla signaling modulation under forskolin stimulation; 2.5% of 71,000 active; Potency, µM (series often up to 38.2 µM), without a hit: at the highest dose activity change, negative = inhibition, most hits filed as activators; CHO CRE-bla reporter (cAMP response element driving beta-lactamase), forskolin EC10, beta-lactamase ratio; active = well fitted activation curve with a large enough effect in the signal ratio, with a control signal flat, not every such curve was filed as active; inconclusive = small, poorly fitted or top-dose-only effect, or effect the other way, or a change in a side signal; the % refers to the signal ratio; also: % of control where 0% means no effect
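Beta-lactamase reporter under a cAMP responsive element in CHO cells; compounds tested in titration series against EC10 NKH 477, 3 h at 37 °C. Read-out: CCF4 FRET ratio 460nm/530nm (excitation 405nm) giving %Activity, fitted to AC50.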
Imprint erasure – induces erasure of genomic imprints in mouse ES cells | Potency, µM (series often up to 60.7 µM), for the others: at the top dose activity change, positive = activation, hits mostly activators | AID 1948 | mouse ES Peg3-LacZ reporter, beta-gal luminescence, 40 h | 0.02% of 110,000 active
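Readout: BetaGlo luminescence (5 min, room temp) for LacZ from the normally silent maternal Peg3 allele in female Peg3LacZ-Neo ES cells. Cells 300/well, 40 h, 37C, 5% CO2. Data normalized per plate to negative controls.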
ERK AVP block – inhibitors of vasopressin-stimulated ERK signaling pathway; HEK293-V1b, vasopressin-stimulated pERK AlphaScreen; 0.99% of 72,000 active; AID 995; Potency, µM (doses to about 57.5 µM), inactives show at the highest dose activity, negative = inhibition, most hits filed as inhibitors; also: % is scaled to controls: 0 for no effect and ±100 for the full control effect; nearly all actives have a fitted effect of over 55% in size
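HEK293 cells stably expressing V1b receptor, preincubated 30 min at 37 °C with compound, then stimulated 5 min with 25 nM vasopressin. Phospho-ERK by AlphaScreen SureFire after 5 h RT; normalized to DMSO and vasopressin; AC50 by Hill fit.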
IkB sig inh – suppresses IkB signaling in ABC-DLBCL reporter cells; ABC-DLBCL IkBa-CBG/CBR dual luciferase ratio, 4 h; response scale: scaled: untreated 0%, proteasome inhibitor 100%; Potency, µM (doses to about 57.1 µM), inactives show top-dose IkBa stabilization activation; 0.04% of 110,000 active; active = well fitted curve in the direction sought with a large enough effect in the signal ratio, not every such curve was filed as active; inconclusive = small, poorly fitted or top-dose-only effect, or a change in a side signal; the % refers to the signal ratio;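 also: the direction sought is a rising ratio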
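In this assay, an IκBα–CBG68 fusion accumulates when IKK-driven degradation is blocked; native CBR normalizes for cell number. OCI-Ly3 cells were treated 4 h with compound and doxycycline, then green and red light read after Chroma-Glo addition.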
Numbers without * were called inactive; ? = inconclusive; . = not tested or not shown; [ ] = another dose, or the depositor's remark. Unless noted, calls follow the shape of the dose curve; as a rule, active = well fitted curve in the direction sought with a large enough effect; inconclusive = small, poorly fitted or top-dose-only effect, or another doubt; inactive = no such curve, though single readings can be large; an effect the other way counts as inactive or inconclusive. Potency is read from the fitted curve at half-maximal effect.

SMILES	CRE-bla Fsk	Imprint erasure	ERK AVP block	IkB sig inh
Cc1ccc2ccc3cccc4ccc1c2c34	15%	-1%	21%	-1%
CCOc1ccccc1C(=O)Nc1nncs1	13µM*	-9%	8%	0%
CCc1nc(N2CCCCC2C)c2oc3ccccc3c2n1 (stereo not drawn)	2.5µM*	-23%	10%	13%
Cn1c(=O)[nH]c(=O)c2[nH]c(N(Cc3ccccc3)Cc3ccccc3)nc21	?	-28%	25µM*	3%
Cn1c(=O)n(CCc2ccccc2)c(=O)c2c1nc1n2CCCN1CCc1ccccc1	?	-27%	13µM*	?
Cc1nc2cnc(N3CCOCC3)nc2n(Cc2cccs2)c1=O	2.5µM*	.	-4%	3%[11.4 µM]
CCn1c(N2CCN(C(=O)C34CC5CC(CC(C5)C3)C4)CC2)nc2ccccc21	-7%	-16%	-22%	0%
COc1ccccc1N1CCN(c2ccc(-c3ccccc3)nn2)CC1	?	.	-2%	4µM*
Cc1cc(=O)[nH]c(SCn2nnc3ccccc3c2=O)n1	?	-5%	-24%	0%
CCCC(=O)c1cc(O)c(O)cc1O	?	-12%	-2%	8%
CCn1cc(C(=O)O)c(=O)c2ccc(Cc3ccccc3)nc21	?	.	.	0%
COc1ccc(C(=O)c2oc3ccccc3c2NC(=O)c2cccc(OC)c2)cc1	.	-10%[10.9 µM]	.	-4%
COc1cc2c(C#N)c(N3CCOCC3)nc(N)c2c(N)n1	10µM*	-17%	-8%	0%
COc1ccc2[nH]cc(CCNc3ccnc(-c4cccc(C#N)c4)n3)c2c1	?	-18%	?	-3%[11.4 µM]
CC(C)Cn1c(N)c(C(=O)COC(=O)c2ccc3ccccc3n2)c(=O)n(C)c1=O	1.3µM*	-11%	12%	?
OC1(c2ccc3c(c2)OCO3)CCN(Cc2ccccn2)CC1	-2%	-12%	-23%	-2%
COc1ccccc1CNC(=O)c1cccc(-c2ccccc2OC)n1	.	-3%	.	.
Cc1ccc(O)c(C(=O)c2cnc3c(c2)CN(CCC(C)C)C(=O)N3)c1	2%	-16%	10%	8%
CC12C(=O)OC(=O)C1(C)C1CCC2O1 (stereo not drawn)	.	-33%	?	.
Cc1cc(Nc2cccc(C(F)(F)F)c2)n2nc(C)nc2n1	?	-14%	-10%	-1%
COc1cc2c(cc1OC)-c1cc(N3CCCCCC3)nc(=O)n1CC2	0.63µM*	-11%	?	-2%
COc1cccc(C(=O)Nc2c(C(N)=O)oc3ccccc23)c1	5µM*	-7%	.	8%
COc1cc(OC)c2cc(-c3ccncc3)cnc2c1	5µM*	-6%	?	1%
O=C(OCC(=O)N1CCN(C(=O)c2ccco2)CC1)c1cc(-c2ccc(F)cc2)nc2ccccc12	?	-29%	-24%	?
COc1cc2c(cc1OC)-c1cc(OCc3cccnc3)nc(=O)n1CC2	4µM*	-13%	13µM*	-2%
SMILES	CRE-bla Fsk	Imprint erasure	ERK AVP block	IkB sig inh
Cc1nc2cnc(N3CCN(C)CC3)nc2n(CCc2ccccc2)c1=O	?	?	-26%	0%[11.4 µM]
Clc1ccccc1-c1cc(NCc2ccccc2)ncn1	?	-14%	25µM*	3%[11.4 µM]
Cc1ccccc1CNc1ncnc2c1ncn2[C@@H]1O[C@@H](CO)[C@H](O)[C@@H]1O	-8%	.	-22%	?
CN[C@@H]1[C@H](O[C@@H]2O[C@H](C)[C@@](O)(CO)[C@H]2O[C@H]2[C@H](O)[C@H](O)[C@H](N=C(N)N)[C@@H](O)[C@@H]2N=C(N)N)O[C@@H](CO)[C@H](O)[C@H]1O	.	-4%	.	.
CCCCNC(=O)c1ccc2c(c1)N(CC)C(=O)c1ccccc1S2(=O)=O	-2%	-12%	-5%	-2%
CC1(C)O[C@@H]2O[C@H]([C@@H]3COC(C)(C)O3)[C@H](N)[C@H]2O1	6%[7.6 µM]	-3%[10.9 µM]	-14%[11.5 µM]	1%[11.4 µM]
CCOC(=O)c1ccc(NC(=O)c2cccc(S(=O)(=O)N3CCOCC3)c2)cc1	-9%	-20%	5µM*	?
